An excerpt weighted towards active compounds, which were near 3.8% of everything screened.
A549 tox-1: Nrf2 qHTS screen for inhibitors: counterscreen for cytotoxicity; 390,000 tested, 0.16% active; A549 ARE-Fluc cells, CellTiter-Fluor viability, 18-24 h; Potency, µM (top dose mostly 46 µM), for inactives: top-dose activity change, negative = cytotoxicity, actives largely listed as inhibitors; further: on the % scale 0 is the no-effect control and ±100 the full control effect
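Cytotoxicity counterscreen: CellTiter-Fluor fluorescence was measured in A549 ARE_Fluc cells after 18-24 h of compound exposure in a concentration series. The subsequent BugLite luminescent read reports ARE-luciferase activity.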
Nrf2 ARE act: qHTS of Nrf2 Activators; Potency, µM (series often up to 46.1 µM), inactives show top-dose activation, usual class: activators; AREc32 ARE-luciferase reporter (MCF7-derived line), luminescence, 24 h; 410,000 tested, 0.31% active; further: % of control where 0% means no effect; nearly all actives have a fitted effect of over 65% in size
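Reporter line AREc32 (ARE-Fluc), seeded overnight in OPTI-MEM with 5% FBS; compound pin-transferred, 24 hr at 37 deg C, 5% CO2; luminescent read-out.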
IDH1 R132H inh: qHTS for Inhibitors of mutant isocitrate dehydrogenase 1 (IDH1): qHTS | Isocitrate dehydrogenase [NADP] cytoplasmic (Homo sapiens), O75874 | IDH1-R132H enzyme, NADPH consumption, diaphorase/resazurin fluorescence | Potency, µM (titrated, usually from 76.6 µM), for the others: at the highest dose activity change, negative = inhibition, actives largely listed as inhibitors | 390,000 tested, 0.093% active | AID 602179, 2012; further: on the % scale 0 is the no-effect control and ±100 the full control effect; nearly all actives have a fitted effect of over 65% in size
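IDH1-R132H (0.5 ug/mL) preincubated 30 min with compound, then NADPH (0.016 mM) and alpha-KG (2 mM) added; 80 min at RT, pH 7.5. Remaining NADPH coupled via diaphorase/resazurin to fluorescence (540/590 nm); concentration-response curves normalized to no-enzyme control.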
Nrf2 inh: Nrf2 qHTS screen for inhibitors; Potency, µM (doses to about 46 µM), without a hit: at the highest dose activity change, negative = inhibition, actives largely listed as inhibitors; 360,000 tested, 2.1% active; AID 504444, 2011; A549 ARE-Fluc reporter, luciferase luminescence, 18-24 h; further: on the % scale 0 is the no-effect control and ±100 the full control effect; nearly all actives have a fitted effect of over 60% in size
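Concentration-response testing used A549 ARE_Fluc cells at 5000 cells/well. Following an 18-24 h compound incubation, viability was read by fluorescence (Ex 405/Em 525) and luciferase output by luminescence.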
ELG1 DNA repair: qHTS screen for small molecules that inhibit ELG1-dependent DNA repair in human embryonic kidney (HEK293T) cells expressing luciferase-tagged ELG1; HEK293T ELG1-luciferase reporter, luminescence, 16 h; DNA damage induced by 5-fluorouridine; Potency, µM (top dose mostly 46.1 µM), for inactives: top-dose activity change, negative = inhibition, hits mostly inhibitors; 330,000 tested, 2.3% active; further: on the % scale 0 is the no-effect control and ±100 the full control effect; nearly all actives have a fitted effect of over 55% in size
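Reporter activity after DNA damage by 5-fluorouridine is monitored. Compound-treated cells incubate 16 hr at 37 °C, then ONE-Glo is added for 30 min before luminescence reading.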
FLuc enzyme inh: Nrf2 qHTS screen for inhibitors: Purified Fluc Biochemical Counterscreen for Hit Validation | purified firefly luciferase, luminescence inhibition | shares compounds with Nrf2 inh | 1,400 tested, 4% active | Potency, µM (titrated, usually from 57.5 µM), without a hit: at the highest dose activity change, negative = inhibition, usual class: inhibitors; further: on the % scale 0 is the no-effect control and ±100 the full control effect; nearly all actives have a fitted effect of over 65% in size
Target sequence (P08659 whole entry, looked up): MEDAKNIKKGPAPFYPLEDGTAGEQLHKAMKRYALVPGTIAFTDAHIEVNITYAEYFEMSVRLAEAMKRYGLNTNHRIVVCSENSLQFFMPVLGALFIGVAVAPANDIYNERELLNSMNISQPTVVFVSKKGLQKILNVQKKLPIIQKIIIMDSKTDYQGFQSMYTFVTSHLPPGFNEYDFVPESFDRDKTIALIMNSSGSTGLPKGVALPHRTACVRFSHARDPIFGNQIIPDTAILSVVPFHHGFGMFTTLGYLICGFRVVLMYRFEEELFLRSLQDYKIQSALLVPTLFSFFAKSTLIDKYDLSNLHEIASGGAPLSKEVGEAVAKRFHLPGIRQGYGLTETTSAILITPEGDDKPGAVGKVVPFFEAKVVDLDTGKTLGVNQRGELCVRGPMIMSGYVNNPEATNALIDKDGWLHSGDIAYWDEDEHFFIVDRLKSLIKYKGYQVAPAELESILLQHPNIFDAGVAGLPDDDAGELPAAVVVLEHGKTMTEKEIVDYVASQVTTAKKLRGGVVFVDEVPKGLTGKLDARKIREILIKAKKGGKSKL
A549 tox-2: Nrf2 qHTS screen for inhibitors: A549 ARE-Fluc Cytotoxicity Counterscreen for Hit Validation; shares compounds with Nrf2 inh; A549 ARE-Fluc cells, cytotoxicity counterscreen; Potency, µM (titrated, usually from 46.1 µM), for the others: at the highest dose activity change, negative = cytotoxicity, hits mostly inhibitors; 1,400 tested, 2% active; AID 720523, 2013;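 further: cells exposed to compounds for 18 to 24 hours; on the % scale 0 is the no-effect control and ±100 the full control effect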
ARE-Fluc inh: Nrf2 qHTS screen for inhibitors: Nrf2 A549 ARE-Fluc Confirmation Assay for Hit Validation | shares compounds with Nrf2 inh | A549 ARE-firefly luciferase reporter, luminescence | Potency, µM (series often up to 46.1 µM), inactives show top-dose activity change, negative = inhibition, actives largely listed as inhibitors | 1,400 tested, 74% active | AID 720524, 2013; further: on the % scale 0 is the no-effect control and ±100 the full control effect; nearly all actives have a fitted effect of over 65% in size
The depositor's hits bear a star; ? = inconclusive; · = no result given. The call rests on the fitted dose curve; in most records, active means well fitted curve in the direction sought with a large enough effect; inconclusive means small, poorly fitted or top-dose-only effect, or another doubt; inactive means no such curve, though single readings can be large; an effect the other way counts as inactive or inconclusive. Potency means the concentration at half of the fitted maximal effect.

SMILES	A549 tox-1	Nrf2 ARE act	IDH1 R132H inh	Nrf2 inh	ELG1 DNA repair	FLuc enzyme inh	A549 tox-2	ARE-Fluc inh
CC1CCC/C=C/C2CC(O)CC2C(O)/C=C/C(=O)O1 (stereo unspecified)	?	0%	2%	0.26µM*	0.65µM*	3%	?	·
O=C(Nc1ccc(F)cc1F)c1cccn(Cc2ccccc2)c1=O	-11%	3%	-6%	?	5%	·	·	·
CC12CCC(O)CC1CCC1C2CCC2(C)C(C3=CC(=O)OC3)C(O)CC12O (stereo unspecified)	?	-1%	3%	1.8µM*	·	1%	?	·
C[C@H]1O[C@@H](O[C@H]2[C@@H](O)C[C@@H](O[C@H]3[C@@H](O)C[C@H](O[C@H]4CC[C@@]5(C)[C@H](CC[C@@H]6[C@@H]5CC[C@]5(C)[C@@H](C7=CC(=O)OC7)CC[C@]65O)C4)O[C@@H]3C)O[C@@H]2C)C[C@H](O)[C@@H]1O	·	·	·	·	·	1%	?	0.021µM*
CCOC(=O)N1CCN(C(=O)Cn2ncc3c4ccccc4n(Cc4ccc(F)cc4)c3c2=O)CC1	-17%	0%	-3%	?	·	·	·	·
COc1cc2cc(C(=O)N3CC(COS(C)(=O)=O)c4ccc(O)cc43)[nH]c2c(OC)c1OC (stereo unspecified)	?	-2%	0%	0.058µM*	·	-19%	?	?
Cc1ccc(CN2C(=O)c3ccccc3Sc3ccc(C(=O)N4CCC5(CC4)OCCO5)cc32)cc1	-11%	-1%	-27%	·	·	·	·	·
C[C@]12CC[C@H](O)C[C@H]1CC[C@@H]1[C@@H]2C[C@@H](O)[C@]2(C)[C@@H](C3=CC(=O)OC3)CC[C@]12O	?	-3%	15%	0.46µM*	?	0%	?	0.46µM*
C[C@H]1CCC/C=C/C2C[C@H](O)CC2[C@H](O)/C=C/C(=O)O1 (stereo partly specified)	?	4%	4%	0.15µM*	?	0%	?	·
CCOP(=O)(/C(C#N)=C(\C)O)c1ccccc1 (stereo unspecified)	?	-1%	9%	10%	-14%	·	·	·
C#CC1(O)CCC2C3CCC4=C/C(=N/OCC(=O)NCC(=O)NC(C(=O)O)C(C)C)CC[C@]4(C)C3CC[C@@]21C (stereo partly specified)	3%	2%	6%	2.1µM*	?	1%	-6%	6.5µM*
N#Cc1cn(C2OC(CO)C(O)C2O)c2ncnc(N)c12 (stereo unspecified)	?	-1%	5%	?	·	·	·	·
CCCCN1C(=O)NC(=O)C2(Cc3c(nc4ccccn4c3=O)N3CCc4ccccc4C32)C1=O (stereo unspecified)	·	?	-1%	12%	?	·	·	·
Cc1cc2ccccc2n1-c1ccc(C(=O)N2CCC(C(=O)NCc3ccc(Cl)cc3)CC2)s1	-15%	0%	8%	7.3µM*	·	-1%	-20%	8.2µM*
C[C@]12CC[C@H](O)C[C@H]1CCC1C2CC[C@]2(C)[C@@H](c3ccc(=O)oc3)C[C@H]3O[C@]132 (stereo partly specified)	·	·	·	·	·	-2%	?	1.5µM*
Cc1cc([N+](=O)[O-])c2ccccc2[n+]1[O-]	?	-2%	16%	4.1µM*	?	-21%	-8%	6.5µM*

Screening data: PubChem, National Center for Advancing Translational Sciences (NCATS)
